We go through 42 compounds from PubChem BioAssay (NCATS).

Results filed as inconclusive are left out. Entries that show only a call come without a potency. A number with no mark means an inactive call. The source made the active and inactive calls. The call rests on the fitted dose curve; in most records, active means well fitted curve in the direction sought with a large enough effect; inconclusive means small, poorly fitted or top-dose-only effect, or another doubt; inactive means no such curve, though single readings can be large; an effect the other way counts as inactive or inconclusive.

Assay [1] deals with Aldehyde dehydrogenase, mitochondrial (Homo sapiens) (UniProt P05091). Nature of the assay: qHTS for Inhibitors of the Aldehyde Dehydrogenase Family (ALDH2) Primary screen (AID 2061308). Further: nearly all actives have a fitted effect of over 55% in size.
Assay [2] deals with Retinaldehyde dehydrogenase 3 (Homo sapiens) (UniProt P47895). Nature of the assay: qHTS for Inhibitors of the Aldehyde Dehydrogenase Family (ALDH1A3) Primary screen (AID 2061315). (qHTS replaces the single test concentration by a dilution series.)

On to `CN(C)c1ccc2nc(NC(=S)N3CCN(c4cccc(C(F)(F)F)c4)CC3)sc2c1`, for which the Potency result in assay [1] and in assay [2] was “inactive” in each case.

For `Cc1cc(C)nc(NC(=S)N2CCN(c3ccc(Cl)c(Cl)c3Cl)CC2)c1`, the Potency entry in assay [1] and in assay [2] was “inactive” in each case.

As to `O=S(=O)(Nc1ccc2ccccc2c1)c1ccc(NCc2cccc(Cl)c2O)cc1`, the Potency entry in assay [1] and in assay [2] was “inactive” throughout.

Take `C=C1C(=O)O[C@H]2C1CCC(C)=C1C(=O)C=C(C)[C@@]12O` (some centres undefined): the Potency entry in assay [1] and in assay [2] was “inactive” throughout.

Consider `Cc1csc(CNc2ncnc3ccc(-c4ccc5c(c4)OCO5)cc23)n1`, for which the Potency result in assay [1] and in assay [2] was “inactive” each time.

`Cc1csc(CNc2ncnc3ccc(-c4ccc5c(c4)OCCO5)cc23)c1`: the Potency entry in assay [1] and in assay [2] was “inactive” throughout.

Regarding `Cc1ccc(-c2cc(C(=O)Nc3ccc(C#N)cc3)c3ccccc3n2)cc1C`, the Potency entry in assay [1] and in assay [2] was “inactive” in each case.

As for `Cc1ccc(-n2nc3c(N4CCCC(C(=O)NCc5ccccc5C)C4)nnc(C)c3c2C)cc1` (centres undefined), the Potency entry in assay [1] and in assay [2] was “inactive” each time.

For `Cc1ccc(S(=O)(=O)Nc2cnccc2C(=O)Nc2nc(-c3cccc(Cl)c3)cs2)cc1`, the Potency entry in assay [1] and in assay [2] was “inactive” in each case.

Consider `O=[S+]([O-])(c1ccc2c(c1)OCCO2)N1CCN([S+](=O)([O-])c2ccc(F)cc2Cl)CC1`, for which the Potency result in assay [1] and in assay [2] was “inactive” throughout.

With `CN(c1ccc(NC(=O)Nc2ccccc2)cc1)S(=O)(=O)c1cnn(-c2ccc(F)cc2)c1`, the Potency entry in assay [1] and in assay [2] was “inactive” throughout.

Turning to `O=C1Cc2cc(S(=O)(=O)N3CCN(c4ccc(CO)cc4)CC3)ccc2N1`, the Potency entry in assay [1] and in assay [2] was “inactive” each time.

As for `N#Cc1ccc(NC(=O)Nc2nnc(-c3ccncc3)s2)c(Cl)c1`, the Potency entry in assay [1] and in assay [2] was “inactive” throughout.

`CCN1CCCC1Cn1c(-c2ccccc2)nc2c(N3CCOCC3)nc(C)nc21` (centres undefined): the Potency result in assay [1] and in assay [2] was “inactive” throughout.

Regarding `COc1ccccc1-c1nc2ccccc2s1`, the Potency entry in assay [1] and in assay [2] was “inactive” in each case.

`CN(Cc1ccco1)c1ncnc2ccc(-c3ccc4c(c3)OCO4)cc12`: the Potency entry in assay [1] and in assay [2] was “inactive” throughout.

Turning to `Cc1ccccc1C(=O)N1CCc2cc(-c3nc(NC(=O)CC4CCCCC4)sc3C)ccc21`, the Potency result in assay [1] and in assay [2] was “inactive” each time.

In the case of `O=S(=O)(Nc1cccc2cccnc12)c1ccc(Br)s1`, the Potency entry in assay [1] and in assay [2] was “inactive” throughout.

With `O=C(Nc1ccc(S(=O)(=O)Nc2nccs2)cc1)c1cccnc1`, the Potency entry in assay [1] and in assay [2] was “inactive” throughout.

For `COc1cccc(C2c3c(ncn(Cc4cccs4)c3=N)Oc3ccc4ccccc4c32)c1` (centres undefined), the Potency entry in assay [1] and in assay [2] was “inactive” throughout.

Turning to `Fc1ccc(-c2nc(-c3ccncc3)nc3ccccc23)cc1F`, the Potency result in assay [1] and in assay [2] was “inactive” each time.

With `Cn1nnnc1Sc1ncnc2n[nH]c(-c3cccc(S(C)(=O)=O)c3)c12`, the Potency result in assay [1] and in assay [2] was “inactive” each time.

For `COc1cc(Nc2nc(-c3ccncc3)nc3ccccc23)ccc1NS(C)(=O)=O`, the Potency entry in assay [1] and in assay [2] was “inactive” throughout.

On to `CN(CC(F)(F)F)c1nc(NCc2ccc(-c3cccnc3)cc2)c2ccccc2n1`, for which the Potency entry in assay [1] and in assay [2] was “inactive” in each case.

Take `NC(=O)C1CCN(c2nccc(Cl)n2)CC1`: the Potency result in assay [1] and in assay [2] was “inactive” in each case.

As for `O=C(Nc1ncc(Cc2ccc(C(F)(F)F)cc2)s1)c1cnc(-c2ccccc2)s1`, the Potency result in assay [1] and in assay [2] was “inactive” in each case.

`Cc1cccc(-n2cnc3cc(C(=O)N4CCC(C#N)CC4)ccc32)c1`: the Potency result in assay [1] and in assay [2] was “inactive” throughout.

Regarding `Cc1csc(CNc2ncnc3ccc(-c4ccc5c(ccn5C)c4)cc23)c1`, the Potency result in assay [1] and in assay [2] was “inactive” in each case.

As to `Fc1cc(Nc2nc(-c3ccncc3)nc3ccccc23)ccc1-c1ccnc(C(F)(F)F)c1`, the Potency result in assay [1] and in assay [2] was “inactive” throughout.

In the case of `O=C(NCCc1ccccc1)C1CCN(c2nc(-c3ccc(Br)cc3)cs2)CC1`, the Potency entry in assay [1] and in assay [2] was “inactive” each time.

As for `COc1ccc2c(c1)Oc1ncn(CCN3CCOCC3)c(=N)c1C2c1ccc(OC)c(OC)c1` (centres undefined), the Potency result in assay [1] and in assay [2] was “inactive” in each case.

Regarding `N#Cc1ccc(OC2=NS(=O)(=O)c3ccccc32)cc1`, the Potency entry in assay [1] and in assay [2] was “inactive” in each case.

Take `O=S(=O)(c1ccc2c(c1)OCCO2)N1CCN(S(=O)(=O)c2cccc(Cl)c2F)CC1`: the Potency result in assay [1] and in assay [2] was “inactive” in each case.

Regarding `COC(=O)c1ccc(Cn2ncc3c4sc(C)cc4n(C)c3c2=O)cc1`, the Potency entry in assay [1] and in assay [2] was “inactive” throughout.

Consider `COc1cc(O)c(C(CC(=O)N2CCC(c3ccccc3)CC2)c2ccc(C)cc2)c(OC)c1` (centres undefined), for which the Potency result in assay [1] and in assay [2] was “inactive” in each case.

For the compound `Cc1cc(C)nc(NC(=S)N2CCN(c3ccc(C(=O)O)cc3)CC2)c1`, the Potency entry in assay [1] and in assay [2] was “inactive” each time.

Regarding `Cc1ccc(-c2ccc(=O)n(CCN)n2)cc1`, the Potency entry in assay [1] and in assay [2] was “inactive” in each case.

Turning to `FC(F)(F)c1ccccc1-c1nc(NCc2ccc(Br)cc2)c2ccccc2n1`, the Potency entry in assay [1] and in assay [2] was “inactive” each time.

Turning to `COC(=N)c1nc2ccc3ncnc(Nc4ccc(F)cc4Br)c3c2s1`, the Potency entry in assay [1] and in assay [2] was “inactive” in each case.

With `N#CN1CCC(N[S+](=O)([O-])c2cccc(F)c2)CC1`, the Potency result in assay [1] and in assay [2] was “inactive” throughout.

For the compound `O=C(O)CNC(=O)CNC(=O)CNC(=O)CSC(=O)c1ccccc1`, the Potency entry in assay [1] and in assay [2] was “inactive” each time.

On to `Cc1nc(N2CCOCC2)c2nc(-c3ccccc3)n(CCN3CCCCC3)c2n1`, for which the Potency entry in assay [1] and in assay [2] was “inactive” each time.
